SMILES strings stand for the structures. About 79,000 compounds went through this panel and 15% of them were active in at least one assay; those are over-represented in the sample as a whole. Unmarked numbers belong to inactive results. The source made the active and inactive calls. Cut-off read from the data, not from the text of the source: active = growth inhibition above about 70%; inactive = the rest.

A short description of this assay: NCI Yeast Anticancer Drug Screen. Data for the cln2 rad14 strain (AID 165).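 Note: 0% = growth equal to vehicle treated cultures.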 The following applies: S. cerevisiae cln2 rad14 strain, at 5.0 µM (retest, dose inferred, filed as 0.5), active compounds read high. An outline of the steps: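 Strain: cln2 rad14 yeast, altered in cell cycle control and DNA damage repair. Read-out: growth inhibition vs vehicle.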
Regarding `CNS(=O)(=O)c1ccccc1C=C(c1ccccc1)c1ccccc1`, the growth inhibition is 2%.
For `CC(C)c1cc(C(C)C)c(Cl)c(Cl)c1O` (tested in a mixture with another compound), the growth inhibition is 5%.
As to `Nc1cccc2cccnc12`, the growth inhibition is 4%.
Regarding `C[n+]1c(/C=C/c2ccc(N3CCCC3)cc2)sc2ccccc21`, the growth inhibition was 60%.
For `Nc1cn(C2OC(CC(c3ccccc3)(c3ccccc3)c3ccccc3)C(O)C2O)c(=O)[nH]c1=O` (centres undefined), the growth inhibition is 96% (active).
To `c1ccc(Cn2nnc(-c3ccccc3)c2-c2ccccc2)cc1` belongs 6%; to `CCCCCC(CCCCC)OC(=O)CCN(CCCCC)CCCCC`, 5%.
With `C=CCC1(OC(C)=O)CC2C(=O)C(=O)C(C1)N2OC(=O)c1ccccc1` (centres undefined), the growth inhibition is 9%.
Regarding `C=CS(=O)(=O)c1ccc([N+](=O)[O-])cc1`, the growth inhibition is -16%.
To `Cc1ccc(S(=O)(=O)Oc2ccc(C(C)(C)C)cc2Cl)cc1` belongs -3%.
Next, `O=C(CCl)N1CCN(C(c2ccccc2)c2ccccc2)CC1`: 12%.
Take `Oc1ccc2ccccc2c1.[Cu+2]`: the growth inhibition is -4%.
Next, `NS(=O)(=O)c1ccc(NC(=O)Cc2nc3ccccc3s2)cc1`: 31%; `O=C(COc1ccc(Cl)cc1)OCCO`: 3%.
`NC(=Nc1ccccc1)SCc1ccc([N+](=O)[O-])cc1`: the growth inhibition was 52%.
With `N[C@@H]1CCCC[C@@H]1N.O=C([O-])CN(CP(=O)([O-])[O-])CP(=O)([O-])[O-].[Pt+2]`, the growth inhibition is 3%.
As to `C/C=C(\C)CC/C=C/CO[Si](C)(C)C(C)(C)C`, the growth inhibition was 11%.
Regarding `CCOC(=O)c1cnc2cc3cccccc3n2c1=O`, the growth inhibition was -2%.
Take `C(=N\NC1=NCCN1)/c1ccc(-c2cn3cc(/C=N/NC4=NCCN4)ccc3n2)cc1`: the growth inhibition was 92% (active).
Take `CC(CN(C)C)C(/C=C/c1ccc(F)cc1)=N\Nc1ccccc1` (centres undefined): the growth inhibition was 5%.
Next, `O=C1C(Sc2ccc3ccccc3c2)=C(Sc2ccc3ccccc3c2)C(=O)c2ccccc21`: 7%; `CC(O)c1cccnc1` (centres undefined): 20%; `Cc1cccc2nc3nc(Cl)c(Cl)nc3n12`: 7%.
To `CSc1cc2c(cc1N)Cc1cc(F)ccc1-2` belongs -10%; to `CC(C)C1=CC23CCC4C(C)(C(=O)O)CCCC4(C)C2CC1c1c(O)ccc(O)c13` (centres undefined), 28%; to `C=CCNC(=S)N/N=C(\CCC)c1ccccn1`, 96% (active).
Next, `C#CC(C)(C)OC(C)=O`: 2%; `Cc1cc(N2C(=O)CSC2=S)c([N+](=O)[O-])cc1C`: 7%; `Cc1[nH]c(=O)[nH]c(=O)c1CN(C)Cc1cc(Cl)cc(Cl)c1O`: -3%.
For `CCCCC(CC)C(O)C(=O)O` (centres undefined), the growth inhibition is 6%.
Next, `CCOCCOc1ccc(OCCOCC)cc1`: -4%; `O=C(O)c1ccc(C(=O)c2ccccc2C(=O)O)cc1`: -2%; `CCCCCCCCCCCCCCNC(=O)CCC(NC(=O)c1ccc(N(C)Cc2cnc3nc(N)nc(N)c3n2)cc1)C(=O)NCCCCCCCCCCCCCC` (centres undefined): 3%.
Next, `C=C1C(=O)C23OC2C1CCC(=O)C1(C)CC[C@H](OC(C)=O)C(C)(C)[C@H]1CC3O` (some centres undefined): 71% (active); `CCCCCCCCCCC(NC(C)=O)(C(=O)OCC)C(=O)OCC`: -5%; `ClC(Cl)(Cl)/C=C/c1cnc2ccccc2n1`: -3%.
In the case of `CCc1nc(N)nc(N)c1-c1ccc(N(C)Cc2ccccc2)c([N+](=O)[O-])c1`, the growth inhibition was 31%.
Next, `O=C(COC(=O)C(c1ccccc1)c1ccccc1)c1ccc(Br)cc1`: -5%; `OCCN1COc2cc3c(cc2C1)OCN(CCO)C3`: 3%.

Source of the values: PubChem BioAssay (NCI).
